Compound activity: PubChem, National Center for Advancing Translational Sciences (NCATS)
Only some compounds are listed: those with a hit (about 1.2% of all), similar ones and a draw of the others.
KCNH2 3.1 block: blocks the human KCNH2 3.1 channel isoform. U2OS KCNH2 3.1, thallium flux FluxOr; hits give low values. activity change, % (tested at about 1.8 µM). 340,000 compounds, 0.95% hits;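 active = maximum activity change below -70%; inconclusive = maximum activity change from -70% to -50%; inactive = maximum activity change above -50%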;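 also: thallium influx rate constant from kinetic fluorescence after stimulation buffer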
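Measured as rate of thallium-driven FluxOr signal in transduced U2OS cells carrying the 3.1 channel, read kinetically for 2 min upon stimulation; values are rate constants scaled to DMSO control wells.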
TRPV1 potentiator: enhances activation of the human vanilloid receptor TRPV1; Q8NER1; 320,000 compounds, 0.02% hits; TRPV1-expressing cells, Fluo-8 calcium influx, capsaicin EC20 potentiation; potentiation, % at 8.33 µM; in the data active = potentiation above about 80%; inconclusive = between about 30% and that limit
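TRPV1-expressing cells were cultured overnight at 35.5C and loaded with Fluo-8 calcium dye for 40 to 90 min at room temperature. After a 10 s baseline, compound was added and calcium influx was read kinetically for 3 min (ex 480/em 520 nm).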
hERG WT inh: inhibitors of human wildtype KCNH2 potassium channel; Q12809; U2OS, BacMam KCNH2, thallium flux FluxOr; hits give low values; activity change, % at 1.84 µM; 340,000 compounds, 0.37% hits;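 active = maximum activity change below -70%; inconclusive = maximum activity change between -70% and -50%; inactive = maximum activity change above -50%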
Target sequence (Q12809 whole entry, looked up): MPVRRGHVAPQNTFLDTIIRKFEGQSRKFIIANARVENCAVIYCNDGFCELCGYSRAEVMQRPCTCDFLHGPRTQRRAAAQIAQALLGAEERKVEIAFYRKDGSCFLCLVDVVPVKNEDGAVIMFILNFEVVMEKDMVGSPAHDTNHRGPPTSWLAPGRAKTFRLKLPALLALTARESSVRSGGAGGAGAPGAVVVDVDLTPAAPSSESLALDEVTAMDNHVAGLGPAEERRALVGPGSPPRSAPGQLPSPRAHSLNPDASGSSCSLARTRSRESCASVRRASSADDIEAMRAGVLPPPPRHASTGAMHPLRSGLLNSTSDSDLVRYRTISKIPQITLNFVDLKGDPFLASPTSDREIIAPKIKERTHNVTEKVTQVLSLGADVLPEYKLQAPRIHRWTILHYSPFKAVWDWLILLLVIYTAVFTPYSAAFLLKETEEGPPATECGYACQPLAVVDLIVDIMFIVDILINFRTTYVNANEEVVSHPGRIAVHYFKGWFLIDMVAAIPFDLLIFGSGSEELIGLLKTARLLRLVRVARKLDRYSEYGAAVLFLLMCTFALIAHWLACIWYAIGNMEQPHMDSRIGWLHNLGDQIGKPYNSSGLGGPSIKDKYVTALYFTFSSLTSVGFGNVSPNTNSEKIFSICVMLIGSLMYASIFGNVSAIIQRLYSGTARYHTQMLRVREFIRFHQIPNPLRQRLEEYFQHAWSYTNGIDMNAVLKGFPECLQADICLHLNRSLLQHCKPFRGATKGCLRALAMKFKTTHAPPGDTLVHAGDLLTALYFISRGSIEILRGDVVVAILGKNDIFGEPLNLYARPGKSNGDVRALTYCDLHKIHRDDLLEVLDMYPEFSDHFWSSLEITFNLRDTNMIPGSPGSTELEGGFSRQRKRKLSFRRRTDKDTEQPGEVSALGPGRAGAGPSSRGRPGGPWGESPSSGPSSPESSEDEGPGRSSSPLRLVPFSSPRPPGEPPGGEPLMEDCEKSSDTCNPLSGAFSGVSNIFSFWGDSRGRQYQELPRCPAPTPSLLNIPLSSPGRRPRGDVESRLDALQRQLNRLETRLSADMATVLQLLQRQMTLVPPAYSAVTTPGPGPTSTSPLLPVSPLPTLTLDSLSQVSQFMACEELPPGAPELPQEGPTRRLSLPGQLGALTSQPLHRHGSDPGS
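U2OS cells were transduced with wild-type KCNH2 virus (2.03 x 10^8 / mL) for 4 h at room temperature, then cultured overnight at 37 C. Thallium flux was read with FluxOr dye. Rate constants were normalized to DMSO controls.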
TRPV1 agonist: activates the human vanilloid receptor TRPV1; TRPV1-expressing cells, Fluo-8 calcium influx, agonist mode; activation, % at 8.33 µM; 320,000 compounds, 0.19% hits; AID 540275; in the data active = activation above about 80%; inconclusive = between about 30% and that limit
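Cells expressing TRPV1 were dye-loaded with Fluo-8 and read kinetically: 10 s baseline, 3 min after compound (agonist portion), then 2 min after EC20 capsaicin (allosteric enhancer portion). Calcium-bound dye fluorescence at 480/520 nm.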
Large screens that a line does not name were inactive.

CCCCN(C)C(=O)C1CCN(Cc2ccc(OCc3ccccc3)cc2)CC1	KCNH2 3.1 block -75
CC(C)n1cc(CN2CCCC(C(=O)Nc3cccc(-c4cc5ccccc5[nH]4)c3)C2)cn1 (stereo unspecified)	KCNH2 3.1 block -95
Cc1nc(N2CCN(c3ccccn3)CC2)c2c(C)c(C(=O)Nc3ccccc3F)sc2n1	none
Cc1c(NC(=O)c2cccc(-c3cc4ccccc4oc3=O)c2)cccc1-c1nc2ncccc2o1	KCNH2 3.1 block -96
OCCNCc1c(OCc2ccc(Cl)cc2)ccc2ccccc12	KCNH2 3.1 block -104.8, hERG WT inh -128.5
COC(=O)c1cn(CC(=O)N2CCCCCC2)c2ccccc12	none
Cc1cccc(C)c1OCCCn1c(CCNC(=O)C2CCCCC2)nc2ccccc21	TRPV1 agonist inconclusive (no result: KCNH2 3.1 block, hERG WT inh)
O=C(COC(=O)c1ccccc1C(=O)c1ccc(Cl)cc1)NCCc1ccccc1	KCNH2 3.1 block -72.3
COc1ccc(S(=O)(=O)Nc2cccnc2)cc1OC	none
Cc1ccc(CNC(=O)COC(=O)c2cccc(S(=O)(=O)N3CCCCC3)c2)cc1	none
CC/C(=N\NC(=O)CNC(=O)/C=C/c1ccc(OC)cc1)c1ccccc1	hERG WT inh -136
CC(=O)c1cccc(CN2CCC(C(=O)Nc3ccc(-c4cccc(C)c4)cc3)CC2)c1	KCNH2 3.1 block -101.0
O=[N+]([O-])c1ccc(C2CCCC/C2=N\OCc2cccc(F)c2)c([N+](=O)[O-])c1 (stereo unspecified)	none
CCN(CC)CCCN(C(=O)c1ccc(Br)cc1)c1nc(-c2ccc(OC)cc2)cs1	KCNH2 3.1 block -109, hERG WT inh -135
COC(=O)CSc1nnc(CNS(=O)(=O)c2ccc(Br)cc2)n1C	none
Cc1csc(=O)n1CCC(=O)OCc1nnc(-c2ccccc2Cl)o1	hERG WT inh -85 (no result: TRPV1 potentiator, TRPV1 agonist)
Cc1cccc(N2CCN(C(=O)c3ccc4c(c3)NC(=O)C(CSCc3cccc(F)c3)N4)CC2C)c1 (stereo unspecified)	none
CCCCCCCCC(=O)NC(NC(=S)N1CCOCC1)C(Cl)(Cl)Cl (stereo unspecified)	TRPV1 agonist 83
CC(=O)Nc1ccc(S(=O)(=O)NCC(=O)N2CCN(S(=O)(=O)c3cccs3)CC2)cc1	KCNH2 3.1 block -101
Cc1ccc(C(=O)Nc2ccc(SC(F)F)cc2)s1	TRPV1 agonist 86
COCCCN1CCN(C2Cc3ccccc3Sc3ccc(Cl)cc32)CC1 (stereo unspecified)	KCNH2 3.1 block -86, hERG WT inh inconclusive
C=CCN1C(c2ccccc2)=CS/C1=C(\C#N)c1nnc2n1CCCCC2	none
NS(=O)(=O)c1ccc(CCNCc2ccccc2OCc2ccc(Cl)cc2)cc1	KCNH2 3.1 block -70.9
CC(C)C[C@H](N)c1cn([C@@H](Cc2cc3ccccc3[nH]2)C(=O)N2CCNCC2)nn1	none
O=C(CSc1ccc(Cl)cc1)Nc1ccc(N2CCN(C(=O)c3ccc(Cl)cc3)CC2)cc1	KCNH2 3.1 block -89, hERG WT inh -133
Cc1ccc(S(=O)(=O)N(CC(=O)NCc2ccc(F)cc2)C(=O)N2CCN(C)CC2)cc1	none
Nc1c(-c2cccc(Cl)c2)cnn1-c1ccccc1	KCNH2 3.1 block -87.6
O=c1c2cn[nH]c2nc(SCc2c(F)cccc2F)n1-c1ccc(Cl)cc1	hERG WT inh -229.9
COc1ccc(-c2cc(-c3cccs3)nc3sc(C#N)c(N)c23)cc1	none
Cc1nc(C(F)(F)F)ccc1C(=O)Nc1ccc(C(F)(F)F)cn1	TRPV1 agonist 82
COCC(=O)OCC(=O)N1N=C(c2ccc(Cl)cc2)CC1c1ccco1 (stereo unspecified)	none
CC(C)(C)c1ccc(C(=O)Nc2cccc([N+](=O)[O-])c2)cc1	TRPV1 agonist 84
Cc1ccccc1CN1CCN(c2ccc(S(=O)(=O)N3CCCC3)cn2)CC1	none
CN(C(=O)Cn1cc([N+](=O)[O-])ccc1=O)C1CCCCC1	none
O=C(c1ccc(S(=O)(=O)Cc2ccccc2Cl)c([N+](=O)[O-])c1)N1CCN(c2ccccn2)CC1	KCNH2 3.1 block inconclusive
C[C@@H]1CN([C@H](C)CO)C(=O)CCCn2nncc2CO[C@H]1CN(C)S(=O)(=O)c1cccs1	none (no result: TRPV1 potentiator, TRPV1 agonist)
COc1ccc(C(=O)NC(C)CCc2ccccc2)cc1[N+](=O)[O-] (stereo unspecified)	none
Cc1ccc2c(c1)sc1nncn12	none (no result: TRPV1 potentiator, TRPV1 agonist)
CCC(C)c1ccccc1N1CC(C(=O)Nc2cc(S(=O)(=O)N3CCOCC3)ccc2OC)CC1=O (stereo unspecified)	none (no result: TRPV1 potentiator, TRPV1 agonist)
c1ccc(C(c2ccccc2)c2noc(CN3CCN(C4CCCC4)CC3)n2)cc1	none
O=C1CC(c2ccco2)CC2=C1C(c1ccncc1)n1nc(C(F)(F)F)nc1N2 (stereo unspecified)	none (no result: KCNH2 3.1 block, hERG WT inh)
O=C(Nc1ccc(Oc2c(F)c(F)c(F)c(F)c2F)cc1)OC1CCN2Cc3ccccc3N=C12 (stereo unspecified)	KCNH2 3.1 block -100, hERG WT inh -83
CC[C@@H]1CC=C[C@H]2[C@H]1C(=O)N(Cc1ccccc1)[C@H]2c1ccoc1	none
CCOC(=O)c1ccc2[nH]c3c(c2c1)CCCC3C(=O)OCC (stereo unspecified)	none
O=C(c1ccoc1)N1CCN(c2cc(-c3cccnc3)nc3cc(-c4cccc(Cl)c4)nn23)CC1	none (no result: TRPV1 potentiator, TRPV1 agonist)
O=C1CCCCCN1Cc1nnc(SCc2nc3ccccc3s2)n1-c1ccccn1	KCNH2 3.1 block -79.9
Clc1ccc(-c2nnc(CSc3nnc(-c4cccs4)n3Cc3ccccc3)o2)cc1	KCNH2 3.1 block -86, hERG WT inh -125
CCCn1nc(NC(=O)c2cccs2)c2cc3cccc(C)c3nc21	TRPV1 agonist inconclusive
CCCn1nc(NC(=O)COC)c2cc3cc(C)ccc3nc21	TRPV1 potentiator inconclusive (no result: hERG WT inh)
O=C(Nc1ccc(N2CCN(C(=O)c3ccc(Cl)cc3)CC2)cc1)c1cccs1	KCNH2 3.1 block -74
COc1ccccc1N(C)S(=O)(=O)c1ccc(C(=O)NCC(c2ccco2)N2CCCCC2)cc1 (stereo unspecified)	KCNH2 3.1 block -93.9 (no result: TRPV1 potentiator, TRPV1 agonist)
CC(C(=O)Nc1ccccc1-c1ccccc1)N1CCN(Cc2ccccc2)CC1 (stereo unspecified)	KCNH2 3.1 block -76
O=C(NCC(c1ccco1)N1CCCC1)c1ccc(Cl)c(S(=O)(=O)N2CCc3ccccc32)c1 (stereo unspecified)	KCNH2 3.1 block -77.4
Cc1cnc2c3c(cc(Cl)c2c1)-c1ccccc1S(=O)(=O)N3	none (no result: KCNH2 3.1 block, hERG WT inh)
O=C(NCc1cccnc1)c1nn2cccnc2c1Cl	none
Cc1ccsc1/C=N/n1c(-c2ccccn2)n[nH]c1=S	none
COc1ccc(NC(=O)c2ccc(-c3ccc(-c4noc(C)n4)cc3C)cc2)cc1N1CCN(C)CC1	KCNH2 3.1 block -86.7
CC(C)CNC(C(=O)Nc1ccc([N+](=O)[O-])cc1Br)c1ccccc1 (stereo unspecified)	none
Oc1ccc(-c2nccs2)cc1	KCNH2 3.1 block -120.1 (no result: TRPV1 potentiator, TRPV1 agonist)
Cc1coc2c(C)c3oc(=O)c(CCC(=O)N4CCC(C(=O)NCCCC(=O)O)(c5ccccc5)CC4)c(C)c3cc12	KCNH2 3.1 block -197
CC(/C=C/c1ccc(O)cc1)=NNc1ccccc1	none (no result: TRPV1 potentiator, TRPV1 agonist)
O=C(Nc1ccc(S(=O)(=O)NCc2ccccc2)cc1)C1CCCCC1	KCNH2 3.1 block -72
